In ChEMBL document CHEMBL1201862, “PubChem BioAssay data set” (2004) one finds GI50 data, which are given here for eleven substances.

Hit rate of the full screen: of about 57,000 sequences, about 4,100 (7.2%) were called active. Cut-off read from the data, not from the text of the source: active = GI50 up to about 1.1 µM and inactive = higher. The list is a sample of the results. Measured potencies and affinities stand elsewhere.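 Tested at 5 concentrations; 48 h exposure; 96-well plates; endpoints linearly interpolated, else capped at highest concentration. At the GI50, growth is halved.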

The subject of the assay is SK-MEL-5. Description: NCI tumour cell line growth inhibition, 48 h.
“cis-Bis[[(trimethylsilyl)methyl]amino]tetrachloroplatinum(IV), CHEMBL2146191” yielded a GI50 of 3.48 µM.

Turning to “[Bis(aminomethyl)tetramethylenesilane]tetrachloropaltinum(IV), CHEMBL2146189”, the GI50 was 5.77 µM. Under CISPLATIN, CHEMBL11359 stands 2.69 µM; under “[Bis(aminomethyl)tetramethylenesilane]dichloropaltinum(II), CHEMBL2146205”, 14.8 µM. In turn, “[Bis(aminomethyl)pentamethylenesilane]dichloropaltinum(II), CHEMBL2146202” displayed a GI50 of 3.3 µM.

For the substance “[Bis(aminomethyl)diethylsilane]tetrachloroplatinum(IV), CHEMBL2146203”, the GI50 turned out to be 73.8 µM. Under “[Bis(aminomethyl)ethylmethylsilane]tetrachloroplatinum(IV), CHEMBL2146192” stands 1.15 µM; under “[Bis(aminomethyl)pentamethylenesilane]tetrachloropaltinum(IV), CHEMBL2146204”, 3.21 µM; under “mu-(1,7-nanodiamine-N,N')bis-(cis-aminedichloroplatimum (II)), CHEMBL2146215”, 5.82 µM. Turning to “[Bis(aminomethyl)dimethylsilane]dichloroplatinum (II), CHEMBL2146201”, the GI50 was 11.2 µM.

On to “[Bis(aminomethyl)dimethylsilane]tetrachloroplatinum(IV), CHEMBL2146190”, for which the GI50 was 3.85 µM.
